Laboratory results taken from PubChem BioAssay (EPA / NIEHS).
Inconclusive results are not listed. Activity calls are given as the source filed them. The calls were made as follows: active = hit-call score of the fitted dose curve at least 0.9, where 1 is the maximum; inconclusive = response in the unintended direction; inactive = score below 0.9.

Legend:
[1] = tested on: guinea pig Leukotriene B4 Receptor (LTB4), gene 100379538; test: NVS_GPCR_gLTB4: NovaScreen (NVS) G Protein-Coupled Receptor Assay for guinea pig Leukotriene B4 Receptor (LTB4) (AID 2283247)
Method in brief: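 Radioligand displacement on guinea pig spleen membranes, filter-based scintillation counting 2 h after dosing. Primary duplicate single point at 25 uM; hits over threshold (e.g. 30% inhibition) run in concentration-response up to 50 uM, DMSO baseline.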

[2] = molecular target: guinea pig Leukotriene D4 Receptor (LTD4), CYSLTR1 (gene 100135514) (UniProt Q2NNR5); test: NVS_GPCR_gLTD4: NovaScreen (NVS) G Protein-Coupled Receptor Assay for guinea pig Leukotriene D4 Receptor (LTD4) (AID 2283248)
Method in brief: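 Radioligand displacement on guinea pig lung membranes, 1 h incubation, filtration and scintillation counting; DMSO as negative control. Duplicate 25 uM primary screen, then singleton concentration-response up to 50 uM.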

[3] = molecular target: human Serotonin, 5-Hydroxytryptamine Receptor 5A (5HT5A), HTR5A (gene 3361) (UniProt P47898); test: NVS_GPCR_h5HT5A: NovaScreen (NVS) G Protein-Coupled Receptor Assay for human Serotonin, 5-Hydroxytryptamine Receptor 5A (5HT5A) (AID 2283251)
Method in brief: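 Cell-free radioligand displacement binding on HEK293-derived membrane protein, 1 h incubation, filter-based scintillation counting. Primary screen in duplicate at 25 uM, actives followed in concentration series; loss of signal fitted versus DMSO.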

[4] = molecular target: human Adenosine A1 Receptor (AdoRA1), ADORA1 (gene 134) (UniProt P30542); test: NVS_GPCR_hAdoRA1: NovaScreen (NVS) G Protein-Coupled Receptor Assay for human Adenosine A1 Receptor (AdoRA1) (AID 2283254)
Method in brief: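 Radioligand competition binding on human cortical membranes, 1 h after compound addition; bound radioactivity read by filtration and scintillation counting. Loss of signal versus DMSO baseline scored as displacement; primary screen duplicate at 25 uM, actives retested in concentration series.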

[5] = molecular target: human Adrenergic, Alpha 2c Receptor (Adra2C), ADRA2C (gene 152) (UniProt P18825); test: NVS_GPCR_hAdra2C: NovaScreen (NVS) G Protein-Coupled Receptor Assay for human Adrenergic, Alpha 2c Receptor (Adra2C) (AID 2283259)
Method in brief: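 Radioligand binding on Sf9-expressed receptor membranes, 1 h after chemical dosing, filter-based scintillation read-out. Loss of binding fitted positively versus DMSO; primary duplicate screen at 25 uM, actives retested in concentration series.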

[6] = molecular target: human Dopamine Receptor D4.4 (DRD4.4), DRD4 (gene 1815) (UniProt P21917); test: NVS_GPCR_hDRD4.4: NovaScreen (NVS) G Protein-Coupled Receptor Assay for human Dopamine Receptor D4.4 (DRD4.4) (AID 2283264)
Method in brief: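 Radioligand displacement on human DRD4.4 from CHO-derived membranes, 1 hour incubation, bound counts read by filtration and scintillation. Primary screen in duplicate at 25 uM; actives followed up in concentration series.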

[7] = molecular target: human Histamine 1 Receptor (H1), HRH1 (gene 3269) (UniProt P35367); test: NVS_GPCR_hH1: NovaScreen (NVS) G Protein-Coupled Receptor Assay for human Histamine 1 Receptor (H1) (AID 2283268)
Method in brief: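 Cell-free radioligand displacement at human H1 receptor, 1 h, filter scintillation counting; primary screen 25 uM in duplicate, hits in concentration series; loss of binding fitted vs DMSO.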

[8] = molecular target: human Dopamine Receptor D2 (DRD2), DRD2 (gene 1813) (UniProt P14416); test: NVS_GPCR_hDRD2s: NovaScreen (NVS) G Protein-Coupled Receptor Assay for human Dopamine Receptor D2 (DRD2) (AID 2283266)
Method in brief: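 Radioligand displacement used human DRD2 membranes extracted from CHO cells and was read by filter-based scintillation counting after 1.5 hours. Primary screening was in duplicate at 25 uM. Loss of signal versus DMSO was fitted, with concentration series in follow-up.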

[9] = molecular target: guinea pig Opioid, Kappa 1 Receptor (OpiateK), OPRK1 (gene 100135587) (UniProt P41144); test: NVS_GPCR_gOpiateK: NovaScreen (NVS) G Protein-Coupled Receptor Assay for guinea pig Opioid, Kappa 1 Receptor (OpiateK) (AID 2283252);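 also: radioligand displacement from kappa opioid receptor in guinea pig cerebellar membranes; active means reduced radioligand binding relative to DMSO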
Method in brief: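 Signal is scintillation counts of filter-trapped radioligand bound to guinea pig cerebellar membrane receptor, measured 2 hours post-dosing. Activity is loss of binding versus DMSO, first at 25 uM in duplicate, then as concentration series for actives.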

[10] = molecular target: human Endothelin Receptor Type B (ETB), EDNRB (gene 1910) (UniProt P24530); test: NVS_GPCR_hETB: NovaScreen (NVS) G Protein-Coupled Receptor Assay for human Endothelin Receptor Type B (ETB) (AID 2283267)
Method in brief: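 Human astrocytoma cell membranes; radioligand competitive binding read by filter scintillation counting 4 hours after dosing. Single-concentration duplicate screen at 25 uM, then singleton concentration-response up to 50 uM; loss of signal versus DMSO.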

[11] = molecular target: human Serotonin, 5-Hydroxytryptamine Receptor 2A (5HT2A), HTR2A (gene 3356) (UniProt P28223); test: NVS_GPCR_h5HT2A: NovaScreen (NVS) G Protein-Coupled Receptor Assay for human Serotonin, 5-Hydroxytryptamine Receptor 2A (5HT2A) (AID 2283249)
Method in brief: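 Human cortex membranes, cell-free radioligand binding; filter-based scintillation read 1.5 h after dosing. Duplicate screen at 25 uM first; displacement of specific binding (loss of signal) versus DMSO.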

[12] = molecular target: human Serotonin, 5-Hydroxytryptamine Receptor 6 (5HT6), HTR6 (gene 3362) (UniProt P50406); test: NVS_GPCR_h5HT6: NovaScreen (NVS) G Protein-Coupled Receptor Assay for human Serotonin, 5-Hydroxytryptamine Receptor 6 (5HT6) (AID 2283253)
Method in brief: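 Radioligand binding to 5HT6 in HEK293-derived membranes, cell-free, 1 h after dosing; bound ligand measured by filter-based scintillation counting. Primary screen in duplicate at 25 uM; actives retested in concentration series.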

[13] = molecular target: human Adrenergic, Beta 1 Receptor (Adrb1), ADRB1 (gene 153) (UniProt P08588); test: NVS_GPCR_hAdrb1: NovaScreen (NVS) G Protein-Coupled Receptor Assay for human Adrenergic, Beta 1 Receptor (Adrb1) (AID 2283258)
Method in brief: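 Cell-free radioligand displacement on receptor from human neuroepithelioma cells; 2 h after dosing, filter-based scintillation counting. Primary screen in duplicate at 25 uM, actives retested in concentration series; loss of signal vs DMSO baseline.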

[14] = molecular target: Beta-2 adrenergic receptor (Homo sapiens) (UniProt P07550); test: NVS_GPCR_hAdrb2: NovaScreen (NVS) G Protein-Coupled Receptor Assay for human Adrenergic, Beta 2 Receptor (Adrb2) (AID 2283261)
Method in brief: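 Filter-based radioligand binding using receptor prepared from CHO cells, 1 h incubation, scintillation counting. Primary screen in duplicate at 25 uM, actives retested in concentration series; loss of binding relative to DMSO.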

[15] = tested on: guinea pig Muscarinic, Peripheral (Mperiperal) Receptor, Non-selective Binding, gene 100379235; test: NVS_GPCR_gMPeripheral_NonSelective: NovaScreen (NVS) G Protein-Coupled Receptor Assay for guinea pig Muscarinic, Peripheral (Mperiperal) Receptor, Non-selective Binding (AID 2283250)
Method in brief: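 Guinea pig bladder membranes, radioligand binding read 1 h after dosing by filter scintillation counting; loss of signal vs DMSO. Primary duplicate screen at 25 uM, then concentration-response up to 50 uM.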

[16] = molecular target: human Adenosine A2a Receptor (AdoRA2a), ADORA2A (gene 135) (UniProt P29274); test: NVS_GPCR_hAdoRA2a: NovaScreen (NVS) G Protein-Coupled Receptor Assay for human Adenosine A2a Receptor (AdoRA2a) (AID 2283256)
Method in brief: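 Cell-free radioligand binding on membranes from HEK293 expressing the receptor; competitive displacement read 1.5 h after dosing by filter-based scintillation counting. Primary screen in duplicate at 25 uM; actives followed in concentration series, with DMSO as baseline.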

[17] = molecular target: human Endothelin Receptor Type A (ETA), EDNRA (gene 1909) (UniProt P25101); test: NVS_GPCR_hETA: NovaScreen (NVS) G Protein-Coupled Receptor Assay for human Endothelin Receptor Type A (ETA) (AID 2283265)
Method in brief: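 Cell-free radioligand displacement using SH-SY5Y-derived protein, 3 h incubation, filter-based scintillation counting. Primary screen in duplicate at 25 uM; actives then run in concentration-response up to 50 uM; loss of binding fitted versus DMSO.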

[18] = molecular target: human Adrenergic, Beta 3 Receptor (Adrb3), ADRB3 (gene 155) (UniProt P13945); test: NVS_GPCR_hAdrb3: NovaScreen (NVS) G Protein-Coupled Receptor Assay for human Adrenergic, Beta 3 Receptor (Adrb3) (AID 2283262)
Method in brief: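 Membranes from SK-N-MC cells pretreated with isoproterenol and 8-bromo-cAMP were used in a radioligand competitive displacement binding assay. Binding was read by filter-based scintillation counting 1 hour after dosing. Primary screening was in duplicate at 25 uM, with concentration series in follow-up.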

[19] = molecular target: human Adrenergic, Alpha 2A Receptor (Adra2A), ADRA2A (gene 150) (UniProt P08913); test: NVS_GPCR_hAdra2A: NovaScreen (NVS) G Protein-Coupled Receptor Assay for human Adrenergic, Alpha 2A Receptor (Adra2A) (AID 2283257)
Method in brief: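 Radioligand filter-binding was run on HT29-derived membranes, cell-free, read by scintillation counting 1 h after dosing. Primary screening was in duplicate at 25 uM, with concentration series in follow-up. Loss of signal versus DMSO indicates displacement.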

[20] = molecular target: Type-1 angiotensin II receptor (Homo sapiens) (UniProt P30556); test: NVS_GPCR_hAT1: NovaScreen (NVS) G Protein-Coupled Receptor Assay for human Angiotensin II receptor type 1 (AT1) (AID 2283263)
Method in brief: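 Membranes from KAN-TS cells; radioligand competitive displacement, 3 h, filtration and scintillation counting. Single-point duplicate screen at 25 uM, then concentration-response up to 50 uM for hits; loss of signal fitted versus DMSO.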

Sequence of human Serotonin, 5-Hydroxytryptamine Receptor 5A (5HT5A), HTR5A (gene 3361) (P47898 whole entry, looked up): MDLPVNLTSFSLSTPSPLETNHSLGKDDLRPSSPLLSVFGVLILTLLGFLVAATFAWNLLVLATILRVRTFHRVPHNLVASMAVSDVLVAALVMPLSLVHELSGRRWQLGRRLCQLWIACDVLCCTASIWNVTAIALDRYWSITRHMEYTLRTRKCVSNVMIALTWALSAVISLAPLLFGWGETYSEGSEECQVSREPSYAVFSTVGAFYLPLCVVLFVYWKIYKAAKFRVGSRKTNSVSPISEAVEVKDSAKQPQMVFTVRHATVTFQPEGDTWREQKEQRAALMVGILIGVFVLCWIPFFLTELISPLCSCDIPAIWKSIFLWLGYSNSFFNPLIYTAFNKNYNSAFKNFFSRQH
Sequence of guinea pig Leukotriene D4 Receptor (LTD4), CYSLTR1 (gene 100135514) (Q2NNR5 whole entry, looked up): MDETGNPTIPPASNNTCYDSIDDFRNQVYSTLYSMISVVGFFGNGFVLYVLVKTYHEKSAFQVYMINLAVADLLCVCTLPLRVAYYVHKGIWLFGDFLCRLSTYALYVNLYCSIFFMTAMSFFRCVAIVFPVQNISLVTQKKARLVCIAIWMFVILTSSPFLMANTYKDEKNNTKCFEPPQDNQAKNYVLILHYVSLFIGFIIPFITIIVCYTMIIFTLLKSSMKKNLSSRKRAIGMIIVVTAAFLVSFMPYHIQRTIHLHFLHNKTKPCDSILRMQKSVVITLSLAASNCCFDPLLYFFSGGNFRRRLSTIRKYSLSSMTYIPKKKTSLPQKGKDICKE
Sequence of human Adrenergic, Alpha 2c Receptor (Adra2C), ADRA2C (gene 152) (P18825 whole entry, looked up): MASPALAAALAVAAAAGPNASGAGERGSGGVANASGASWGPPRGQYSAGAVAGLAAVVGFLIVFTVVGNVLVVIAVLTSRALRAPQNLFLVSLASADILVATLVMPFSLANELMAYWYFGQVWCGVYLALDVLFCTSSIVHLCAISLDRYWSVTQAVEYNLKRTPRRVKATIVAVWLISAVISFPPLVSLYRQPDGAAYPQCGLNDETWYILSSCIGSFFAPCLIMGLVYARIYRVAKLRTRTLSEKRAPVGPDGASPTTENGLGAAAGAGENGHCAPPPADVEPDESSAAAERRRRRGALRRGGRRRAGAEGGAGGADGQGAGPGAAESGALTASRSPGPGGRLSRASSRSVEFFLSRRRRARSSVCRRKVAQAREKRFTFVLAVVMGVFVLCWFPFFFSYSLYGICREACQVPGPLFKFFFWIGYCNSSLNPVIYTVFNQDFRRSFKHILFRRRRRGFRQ
Sequence of human Dopamine Receptor D2 (DRD2), DRD2 (gene 1813) (P14416 whole entry, looked up): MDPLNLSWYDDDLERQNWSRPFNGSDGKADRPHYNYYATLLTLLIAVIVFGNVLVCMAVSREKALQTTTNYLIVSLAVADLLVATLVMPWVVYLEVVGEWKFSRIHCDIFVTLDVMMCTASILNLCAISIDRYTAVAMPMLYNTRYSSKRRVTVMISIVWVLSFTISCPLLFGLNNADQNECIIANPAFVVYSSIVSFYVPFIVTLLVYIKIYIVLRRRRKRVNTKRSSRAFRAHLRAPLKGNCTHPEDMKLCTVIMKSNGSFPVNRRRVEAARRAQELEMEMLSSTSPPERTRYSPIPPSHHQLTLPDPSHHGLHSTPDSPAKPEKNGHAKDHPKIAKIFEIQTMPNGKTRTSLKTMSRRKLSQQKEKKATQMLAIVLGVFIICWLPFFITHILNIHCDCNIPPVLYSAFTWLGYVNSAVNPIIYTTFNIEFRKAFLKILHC
Sequence of human Adenosine A2a Receptor (AdoRA2a), ADORA2A (gene 135) (P29274 whole entry, looked up): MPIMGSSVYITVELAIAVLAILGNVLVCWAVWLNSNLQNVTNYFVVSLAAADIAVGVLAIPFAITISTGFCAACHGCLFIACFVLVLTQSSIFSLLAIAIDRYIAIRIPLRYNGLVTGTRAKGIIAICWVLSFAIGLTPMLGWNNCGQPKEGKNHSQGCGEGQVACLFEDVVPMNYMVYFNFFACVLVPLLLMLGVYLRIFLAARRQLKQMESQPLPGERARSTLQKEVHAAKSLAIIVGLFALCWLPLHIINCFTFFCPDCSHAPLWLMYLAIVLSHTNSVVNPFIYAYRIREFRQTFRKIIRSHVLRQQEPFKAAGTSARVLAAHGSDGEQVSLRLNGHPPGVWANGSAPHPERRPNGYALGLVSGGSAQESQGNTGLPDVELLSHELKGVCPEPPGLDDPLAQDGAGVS
Sequence of human Adenosine A1 Receptor (AdoRA1), ADORA1 (gene 134) (P30542 whole entry, looked up): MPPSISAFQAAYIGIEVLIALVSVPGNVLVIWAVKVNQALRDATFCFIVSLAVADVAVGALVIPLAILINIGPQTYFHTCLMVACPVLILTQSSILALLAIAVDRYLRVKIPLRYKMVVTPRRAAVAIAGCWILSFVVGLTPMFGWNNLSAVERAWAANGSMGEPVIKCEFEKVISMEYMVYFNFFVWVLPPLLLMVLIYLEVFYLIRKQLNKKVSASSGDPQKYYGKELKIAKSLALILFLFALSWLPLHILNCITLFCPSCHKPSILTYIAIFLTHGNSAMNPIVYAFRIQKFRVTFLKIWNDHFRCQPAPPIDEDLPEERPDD
Sequence of human Serotonin, 5-Hydroxytryptamine Receptor 6 (5HT6), HTR6 (gene 3362) (P50406 whole entry, looked up): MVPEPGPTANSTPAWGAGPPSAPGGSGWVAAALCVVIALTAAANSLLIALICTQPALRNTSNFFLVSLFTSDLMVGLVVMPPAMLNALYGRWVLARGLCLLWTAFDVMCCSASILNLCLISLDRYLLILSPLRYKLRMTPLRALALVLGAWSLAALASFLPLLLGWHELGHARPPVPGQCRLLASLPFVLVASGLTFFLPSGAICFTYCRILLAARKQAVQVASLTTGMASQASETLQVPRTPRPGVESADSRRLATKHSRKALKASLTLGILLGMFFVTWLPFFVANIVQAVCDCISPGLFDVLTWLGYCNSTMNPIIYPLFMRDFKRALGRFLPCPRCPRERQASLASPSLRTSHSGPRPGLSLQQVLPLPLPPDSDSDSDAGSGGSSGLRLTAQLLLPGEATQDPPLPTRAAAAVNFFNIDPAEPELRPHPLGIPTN
Sequence of human Dopamine Receptor D4.4 (DRD4.4), DRD4 (gene 1815) (P21917 whole entry, looked up): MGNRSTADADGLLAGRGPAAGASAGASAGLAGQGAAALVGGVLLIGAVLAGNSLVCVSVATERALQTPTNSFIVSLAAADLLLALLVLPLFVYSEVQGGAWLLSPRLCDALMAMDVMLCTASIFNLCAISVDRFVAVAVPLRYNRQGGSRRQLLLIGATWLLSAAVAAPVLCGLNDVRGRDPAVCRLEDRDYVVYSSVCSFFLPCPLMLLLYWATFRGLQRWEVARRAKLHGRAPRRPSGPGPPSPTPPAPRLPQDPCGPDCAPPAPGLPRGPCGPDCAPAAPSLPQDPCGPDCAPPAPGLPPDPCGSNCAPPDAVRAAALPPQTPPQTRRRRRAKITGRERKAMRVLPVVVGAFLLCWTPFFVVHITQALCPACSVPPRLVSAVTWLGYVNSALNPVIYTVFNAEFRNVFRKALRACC
Sequence of guinea pig Opioid, Kappa 1 Receptor (OpiateK), OPRK1 (gene 100135587) (P41144 whole entry, looked up): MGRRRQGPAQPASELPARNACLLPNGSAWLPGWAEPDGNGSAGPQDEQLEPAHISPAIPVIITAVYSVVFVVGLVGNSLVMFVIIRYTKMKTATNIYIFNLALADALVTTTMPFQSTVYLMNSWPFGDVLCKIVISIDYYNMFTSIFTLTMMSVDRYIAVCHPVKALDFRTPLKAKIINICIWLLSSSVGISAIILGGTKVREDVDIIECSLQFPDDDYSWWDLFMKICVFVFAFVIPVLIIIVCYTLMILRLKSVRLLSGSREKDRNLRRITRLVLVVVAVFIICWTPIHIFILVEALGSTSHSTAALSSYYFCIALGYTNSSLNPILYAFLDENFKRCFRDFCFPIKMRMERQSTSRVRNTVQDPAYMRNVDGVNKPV
Sequence of Beta-2 adrenergic receptor (Homo sapiens) (P07550 whole entry, looked up): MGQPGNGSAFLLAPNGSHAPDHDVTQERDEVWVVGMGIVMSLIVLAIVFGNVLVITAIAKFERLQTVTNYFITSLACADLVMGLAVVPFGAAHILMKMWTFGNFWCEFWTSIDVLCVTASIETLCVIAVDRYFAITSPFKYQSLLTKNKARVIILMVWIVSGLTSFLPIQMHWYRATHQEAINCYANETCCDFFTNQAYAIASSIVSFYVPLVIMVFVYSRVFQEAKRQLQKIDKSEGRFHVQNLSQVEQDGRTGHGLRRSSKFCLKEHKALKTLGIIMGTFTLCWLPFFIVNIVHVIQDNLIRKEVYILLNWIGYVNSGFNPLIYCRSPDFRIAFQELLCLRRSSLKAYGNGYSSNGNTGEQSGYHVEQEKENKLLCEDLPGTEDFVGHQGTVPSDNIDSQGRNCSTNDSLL
Sequence of human Adrenergic, Beta 1 Receptor (Adrb1), ADRB1 (gene 153) (P08588 whole entry, looked up): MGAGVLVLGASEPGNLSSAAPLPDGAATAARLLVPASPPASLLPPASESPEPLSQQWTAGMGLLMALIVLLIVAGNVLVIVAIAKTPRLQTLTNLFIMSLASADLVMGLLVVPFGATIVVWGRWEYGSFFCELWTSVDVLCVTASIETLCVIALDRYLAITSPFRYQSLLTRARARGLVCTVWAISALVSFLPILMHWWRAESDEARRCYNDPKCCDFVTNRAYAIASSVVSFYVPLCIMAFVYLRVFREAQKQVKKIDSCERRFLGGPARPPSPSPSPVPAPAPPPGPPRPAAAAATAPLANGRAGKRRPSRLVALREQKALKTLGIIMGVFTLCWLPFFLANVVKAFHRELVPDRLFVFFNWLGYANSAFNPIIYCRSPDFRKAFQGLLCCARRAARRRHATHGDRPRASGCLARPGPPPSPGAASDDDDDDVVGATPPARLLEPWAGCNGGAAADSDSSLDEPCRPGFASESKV
Sequence of human Endothelin Receptor Type A (ETA), EDNRA (gene 1909) (P25101 whole entry, looked up): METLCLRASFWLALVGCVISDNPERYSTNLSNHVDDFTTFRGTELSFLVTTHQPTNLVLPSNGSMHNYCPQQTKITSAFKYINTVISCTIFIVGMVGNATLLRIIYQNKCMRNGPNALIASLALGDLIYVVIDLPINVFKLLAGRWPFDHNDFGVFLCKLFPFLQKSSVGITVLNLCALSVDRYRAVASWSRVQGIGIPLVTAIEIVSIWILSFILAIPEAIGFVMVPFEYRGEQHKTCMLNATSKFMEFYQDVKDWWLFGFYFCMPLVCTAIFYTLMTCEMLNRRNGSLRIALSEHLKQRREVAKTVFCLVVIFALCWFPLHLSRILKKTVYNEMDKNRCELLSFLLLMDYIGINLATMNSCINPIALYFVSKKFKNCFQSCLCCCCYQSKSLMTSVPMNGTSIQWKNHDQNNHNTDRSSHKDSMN

SMILES: Cc1oc(-c2ccccc2)nc1CCOc1ccc(C[C@H](Nc2ccccc2C(=O)c2ccccc2)C(=O)O)cc1
- outcome [1]: inactive
- outcome [2]: inactive
- AC50 [3]: 9.5 µM (active)
- AC50 [4]: 25 µM (active)
- AC50 [5]: 13.6 µM (active)
- outcome [6]: inactive
- AC50 [7]: 35.5 µM (active)

SMILES: CCCOC(=O)c1ccc(O)cc1
- outcome [1]: inactive
- AC50 [4]: 11.8 µM (active)

SMILES: COc1ccc([N+](=O)[O-])cc1N
- AC50 [8]: 7.93 µM (active)

SMILES: Cc1cc(CCN2CCN(c3nsc4ccccc34)CC2)cc2c1NC(=O)CC2(C)C
- outcome [1]: inactive
- outcome [2]: inactive

SMILES: C#C[C@]1(O)CC[C@H]2[C@@H]3CCC4=CC(=O)CC[C@@H]4[C@H]3CC[C@@]21C
- outcome [9]: inactive
- outcome [10]: inactive

SMILES: CN1CCN(c2ccccc2/C=C2\SCCN(c3ccc(Cl)c(Cl)c3)C2=O)CC1
- AC50 [11]: 1.9 µM (active)
- AC50 [3]: 0.302 µM (active)
- AC50 [9]: 3.39 µM (active)
- AC50 [12]: 1.45 µM (active)
- AC50 [13]: 3.51 µM (active)
- AC50 [14]: 0.199 µM (active)

SMILES: CCCCCCCC(=O)O
- outcome [2]: inactive
- outcome [15]: inactive
- outcome [9]: inactive
- outcome [4]: inactive

SMILES: CN1CCC[C@H]1c1cccnc1
- outcome [15]: inactive

SMILES: CC(C)(C)c1ccc(O)c(C(C)(C)C)c1
- outcome [16]: inactive
- outcome [17]: inactive

SMILES: O=C(OCCOCCOC(=O)c1ccccc1)c1ccccc1
- AC50 [4]: 5.62 µM (active)

SMILES: CC#C[C@]1(O)CC[C@H]2[C@@H]3CCC4=CC(=O)CCC4=C3[C@@H](c3ccc(N(C)C)cc3)C[C@@]21C
- outcome [4]: inactive
- outcome [16]: inactive

SMILES: CC1=C(/C=C/C(C)=C/C=C/C(C)=C/C(=O)O)C(C)(C)CCC1
- AC50 [6]: 1.8 µM (active)

SMILES: CC[C@H](c1ccc(O)cc1)[C@@H](CC)c1ccc(O)cc1
- AC50 [3]: 1.69 µM (active)
- outcome [9]: inactive
- AC50 [4]: 8.65 µM (active)
- AC50 [16]: 12.4 µM (active)
- outcome [5]: inactive
- outcome [18]: inactive
- AC50 [8]: 6.99 µM (active)

SMILES: CCCCCCCCCCCCc1ccccc1S(=O)(=O)O
- AC50 [1]: 7.5 µM (active)
- AC50 [2]: 25 µM (active)
- AC50 [3]: 6.39 µM (active)
- outcome [9]: inactive
- AC50 [12]: 31.9 µM (active)
- AC50 [4]: 18.1 µM (active)
- AC50 [16]: 22.6 µM (active)
- outcome [19]: inactive
- AC50 [13]: 6.83 µM (active)
- AC50 [5]: 7.16 µM (active)
- AC50 [14]: 21.7 µM (active)
- AC50 [20]: 8.83 µM (active)
- AC50 [6]: 9.01 µM (active)
- AC50 [8]: 18.5 µM (active)
- AC50 [7]: 25.2 µM (active)

SMILES: N#C[C@@H]1CC(F)(F)CN1C(=O)CNC1CC2CCC(C1)N2c1ncccn1 (some centres not stated)
- AC50 [17]: 9.53 µM (active)

SMILES: c1ccc2cc3c(ccc4ccccc43)cc2c1
- AC50 [6]: 35.5 µM (active)

SMILES: CCC(=C(c1ccc(O)cc1)c1ccc(OCCN(C)C)cc1)c1ccccc1
- AC50 [3]: 3.32 µM (active)
- AC50 [12]: 1.74 µM (active)
- AC50 [4]: 2.12 µM (active)
- AC50 [16]: 3.08 µM (active)
- AC50 [5]: 4.42 µM (active)
- outcome [6]: inactive
- AC50 [8]: 0.647 µM (active)
